PubChem BioAssay
Active and inactive are the calls of the source.

Legend:
[1] = tested on: PRMT1 (protein arginine N-methyltransferase 1); assay: PRMT1 binders on small-molecule microarrays, primary screen, biochemical, small-molecule microarray, 635 nm fluorescence (AID 1088); settings: small-molecule microarray binding, higher = more signal;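 further: binding of Prmt1 protein to compounds spotted on small-molecule microarray slides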
[2] = yeast growth modulation, basal conditions, primary screen, YJM789 clinical isolate, OD600, 24 h (AID 1089);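 further: growth of clinical yeast isolate S. cerevisiae YJM 789 seeded 1000 cells per well; test concentration not given here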; settings: S. cerevisiae YJM789 growth, higher = more signal, called active from +8 up or from −8 down
[3] = fission yeast growth modulation, primary screen, strain 972, OD600, 24 h, no modulator (AID 1090);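 further: basal condition with compound alone and no growth modifier present; test concentration not given here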; settings: S. pombe 972 growth, higher = more signal, called active from +8 up or from −8 down
[4] = S. cerevisiae growth modulation with rapamycin, primary screen, strain BY4716, OD600, 96 h (AID 1091); settings: higher = more signal, called active from +8 up or from −8 down; further: test concentration not given here
[5] = target: Torsin-1A-interacting protein 2 (Homo sapiens) (UniProt Q8NFQ8); assay: LULL1 binders on small-molecule microarray, primary screen, cell lysate, human LULL1 lysate, 635/667 nm fluorescence (AID 1092); settings: hLULL1 lysate binding, 635 nm fluorescence, higher = more signal;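 further: probe is lysate of COS7 cells overexpressing human LULL1; score merges per-feature 667 nm fluorescence with signal-to-noise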
[6] = E. coli growth modulation, two-sided OD650, primary screen, E. coli filamentation project, strain DRC41, 24 h (AID 1093); settings: OD650, 24 h, higher = more signal, called active from +8 up or from −8 down;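 further: MC1000 strain lacking acrAB efflux and sulA so SOS filamentation is blocked; test concentration not given here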
[7] = small-molecule microarray binders of probe aLefty2, primary screen, biochemical, biotinylated probe, 635/667 nm fluorescence (AID 1094); settings: higher = more signal;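 further: score merges spot fluorescence near 667 nm with spot signal-to-noise ratio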
[8] = tested on: Noggin (protein binding on small-molecule microarray); assay: Noggin binders on small-molecule microarray, primary screen, biochemical, 635/667 nm fluorescence (AID 1095); settings: 635 nm fluorescence, higher = more signal;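 further: score merges 667 nm feature fluorescence with signal to noise over triplicate slides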
[9] = target: Neurogenic locus notch homolog protein 3 (Homo sapiens) (UniProt Q9UM47); assay: NOTCH3 binders on small-molecule microarray, primary screen, biochemical, 635/667 nm fluorescence (AID 1096); settings: NOTCH3 binding, 635 nm fluorescence, higher = more signal
[10] = small-molecule microarray binders of probe aEGFR, primary screen, biochemical, biotinylated probe, 635/667 nm fluorescence (AID 1097); settings: higher = more signal;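 further: probe is a biotinylated anti-EGFR antibody binding compounds printed on slides; score combines fluorescence near 667 nm and signal to noise of each spot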
[11] = tested on: Plasmodium falciparum Sir2 (PF13_0152, Sir2A); assay: pfSir2 binders on small-molecule microarrays, primary screen, biochemical, small-molecule microarray, 635 nm fluorescence (AID 1098); settings: small-molecule microarray binding, fluorescence 635 nm; higher = more signal;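 further: score merges spot fluorescence intensity with its signal-to-noise ratio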
[12] = small-molecule microarray binders of probe aDKK1, primary screen, biochemical, biotinylated probe, 635/667 nm fluorescence (AID 1099); settings: higher = more signal;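 further: score merges 667nm spot fluorescence with signal to noise across triplicate slides; reference of the scale not given here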
[13] = small-molecule microarray binders of probe aCHRDL2, primary screen, biochemical, biotinylated probe, 635/667 nm fluorescence (AID 1100); settings: higher = more signal
[14] = splicing luciferase reporter signal modulators, primary screen, spliceosome inhibition project, cell-based, HEK293, splice +/- reporter (AID 1101); settings: luminescence, 24 h, higher = more signal, called active from +8 up or from −8 down;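 further: HEK293 cells carrying a splicing-competent luciferase reporter gene; test concentration not given here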
[15] = target: Fibroblast growth factor 10 (Homo sapiens) (UniProt O15520); assay: FGF10 binders on small-molecule microarrays, primary screen, biochemical, small-molecule microarray, 635 nm fluorescence (AID 1102); settings: FGF10 binding, fluorescence 635 nm, higher = more signal
[16] = tested on: glycogen synthase kinase-3 (GSK3A per assay name; protocol says GSK3B); assay: GSK3 binders on small-molecule microarrays, primary screen, biochemical, small-molecule microarray, 635 nm fluorescence, GSK3A (AID 1103); settings: small-molecule microarray binding, fluorescence 635 nm; higher = more signal; further: the record names both GSK3A and GSK3B
[17] = target: Epidermal growth factor receptor (Homo sapiens) (UniProt P00533); assay: EGFR binders on small-molecule microarrays, primary screen, biochemical, small-molecule microarray, 635 nm fluorescence (AID 1104); settings: EGFR binding, higher = more signal;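 further: score merges 667 nm emission intensity with spot signal to noise over triplicate slides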
[18] = target: Follistatin-related protein 3 (Homo sapiens) (UniProt O95633); assay: FSTL3 binders on small-molecule microarrays, primary screen, biochemical, small-molecule microarray, 635 nm fluorescence (AID 1105); settings: FSTL3 binding, higher = more signal;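 further: score merges emission near 667 nm and signal to noise per printed spot across three slides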
[19] = target: Dickkopf-related protein 1 (Homo sapiens) (UniProt O94907); assay: DKK1 binders on small-molecule microarrays, primary screen, biochemical, small-molecule microarray, 635 nm fluorescence scan (AID 1106); settings: DKK1 binding, higher = more signal;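 further: score merges emission near 667 nm with signal to noise over three replicate slides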
[20] = tested on: Inhibin beta A chain (activin A); assay: INHBA (activin A) binders on microarrays, primary screen, biochemical, small-molecule microarray, 635 nm fluorescence scan (AID 1107); settings: small-molecule microarray binding, higher = more signal;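 further: mouse activin A protein probed at 4.33 µg/mL on printed slides; score merges bound-protein fluorescence near 667 nm with spot signal-to-noise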

Sequence of Neurogenic locus notch homolog protein 3 (Homo sapiens) (Q9UM47 whole entry, looked up): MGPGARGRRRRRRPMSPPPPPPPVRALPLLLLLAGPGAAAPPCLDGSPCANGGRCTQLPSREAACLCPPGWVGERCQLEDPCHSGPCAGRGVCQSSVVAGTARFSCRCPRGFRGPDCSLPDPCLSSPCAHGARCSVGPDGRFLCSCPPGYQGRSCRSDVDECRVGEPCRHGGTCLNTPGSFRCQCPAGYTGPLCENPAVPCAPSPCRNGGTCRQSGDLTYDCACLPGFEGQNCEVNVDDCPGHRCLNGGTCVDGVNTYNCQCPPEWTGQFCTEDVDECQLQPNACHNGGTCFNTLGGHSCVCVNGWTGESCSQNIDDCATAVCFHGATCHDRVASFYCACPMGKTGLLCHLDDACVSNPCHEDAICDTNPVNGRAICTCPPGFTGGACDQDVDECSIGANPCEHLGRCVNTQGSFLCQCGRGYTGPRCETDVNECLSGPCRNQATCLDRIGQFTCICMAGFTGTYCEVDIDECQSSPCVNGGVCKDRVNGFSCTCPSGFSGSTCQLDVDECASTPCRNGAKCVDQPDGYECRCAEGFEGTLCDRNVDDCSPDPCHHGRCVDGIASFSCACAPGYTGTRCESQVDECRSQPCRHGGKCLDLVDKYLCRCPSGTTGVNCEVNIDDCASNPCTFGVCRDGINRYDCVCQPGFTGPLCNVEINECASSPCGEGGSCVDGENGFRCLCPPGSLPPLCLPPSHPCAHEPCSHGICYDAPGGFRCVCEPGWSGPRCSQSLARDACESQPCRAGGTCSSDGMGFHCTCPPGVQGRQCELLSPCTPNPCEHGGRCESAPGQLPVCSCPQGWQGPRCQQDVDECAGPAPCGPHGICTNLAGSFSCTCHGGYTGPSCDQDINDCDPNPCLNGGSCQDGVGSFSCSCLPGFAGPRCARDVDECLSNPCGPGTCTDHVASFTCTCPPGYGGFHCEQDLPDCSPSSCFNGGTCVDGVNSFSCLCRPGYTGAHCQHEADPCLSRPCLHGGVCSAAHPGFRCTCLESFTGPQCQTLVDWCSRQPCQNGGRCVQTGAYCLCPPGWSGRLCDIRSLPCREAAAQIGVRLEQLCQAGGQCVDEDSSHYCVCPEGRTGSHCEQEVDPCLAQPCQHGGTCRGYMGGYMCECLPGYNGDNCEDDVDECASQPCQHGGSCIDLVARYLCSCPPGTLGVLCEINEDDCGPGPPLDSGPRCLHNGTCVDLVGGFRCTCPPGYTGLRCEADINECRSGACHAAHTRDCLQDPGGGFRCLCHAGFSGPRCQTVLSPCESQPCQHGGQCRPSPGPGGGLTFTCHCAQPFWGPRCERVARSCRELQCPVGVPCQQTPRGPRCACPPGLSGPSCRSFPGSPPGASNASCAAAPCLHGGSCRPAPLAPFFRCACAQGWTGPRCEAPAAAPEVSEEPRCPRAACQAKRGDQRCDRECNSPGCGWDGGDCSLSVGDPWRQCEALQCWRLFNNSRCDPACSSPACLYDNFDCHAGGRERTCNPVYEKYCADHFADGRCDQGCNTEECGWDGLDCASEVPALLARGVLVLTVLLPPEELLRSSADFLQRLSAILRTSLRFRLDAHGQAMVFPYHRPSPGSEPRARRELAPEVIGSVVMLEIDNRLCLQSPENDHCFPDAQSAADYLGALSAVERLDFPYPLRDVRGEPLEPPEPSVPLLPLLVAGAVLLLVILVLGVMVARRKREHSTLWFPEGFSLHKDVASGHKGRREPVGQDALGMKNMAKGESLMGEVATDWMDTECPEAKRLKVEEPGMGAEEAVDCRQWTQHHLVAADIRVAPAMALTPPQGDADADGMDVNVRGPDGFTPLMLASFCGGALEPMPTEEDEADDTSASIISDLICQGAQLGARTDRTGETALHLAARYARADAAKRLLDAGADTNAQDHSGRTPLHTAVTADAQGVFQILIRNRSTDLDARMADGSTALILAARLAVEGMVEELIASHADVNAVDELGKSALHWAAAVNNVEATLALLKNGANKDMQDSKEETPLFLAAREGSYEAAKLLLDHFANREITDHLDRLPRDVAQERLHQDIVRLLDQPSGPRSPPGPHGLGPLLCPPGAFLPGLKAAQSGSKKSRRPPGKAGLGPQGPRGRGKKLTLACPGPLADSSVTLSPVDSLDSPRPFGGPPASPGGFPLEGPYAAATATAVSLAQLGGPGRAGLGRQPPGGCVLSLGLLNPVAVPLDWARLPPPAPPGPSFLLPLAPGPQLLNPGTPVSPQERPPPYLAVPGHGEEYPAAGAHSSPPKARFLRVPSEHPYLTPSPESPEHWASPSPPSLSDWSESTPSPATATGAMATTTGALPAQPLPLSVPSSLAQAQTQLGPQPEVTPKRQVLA
Sequence of Epidermal growth factor receptor (Homo sapiens) (P00533 whole entry, looked up): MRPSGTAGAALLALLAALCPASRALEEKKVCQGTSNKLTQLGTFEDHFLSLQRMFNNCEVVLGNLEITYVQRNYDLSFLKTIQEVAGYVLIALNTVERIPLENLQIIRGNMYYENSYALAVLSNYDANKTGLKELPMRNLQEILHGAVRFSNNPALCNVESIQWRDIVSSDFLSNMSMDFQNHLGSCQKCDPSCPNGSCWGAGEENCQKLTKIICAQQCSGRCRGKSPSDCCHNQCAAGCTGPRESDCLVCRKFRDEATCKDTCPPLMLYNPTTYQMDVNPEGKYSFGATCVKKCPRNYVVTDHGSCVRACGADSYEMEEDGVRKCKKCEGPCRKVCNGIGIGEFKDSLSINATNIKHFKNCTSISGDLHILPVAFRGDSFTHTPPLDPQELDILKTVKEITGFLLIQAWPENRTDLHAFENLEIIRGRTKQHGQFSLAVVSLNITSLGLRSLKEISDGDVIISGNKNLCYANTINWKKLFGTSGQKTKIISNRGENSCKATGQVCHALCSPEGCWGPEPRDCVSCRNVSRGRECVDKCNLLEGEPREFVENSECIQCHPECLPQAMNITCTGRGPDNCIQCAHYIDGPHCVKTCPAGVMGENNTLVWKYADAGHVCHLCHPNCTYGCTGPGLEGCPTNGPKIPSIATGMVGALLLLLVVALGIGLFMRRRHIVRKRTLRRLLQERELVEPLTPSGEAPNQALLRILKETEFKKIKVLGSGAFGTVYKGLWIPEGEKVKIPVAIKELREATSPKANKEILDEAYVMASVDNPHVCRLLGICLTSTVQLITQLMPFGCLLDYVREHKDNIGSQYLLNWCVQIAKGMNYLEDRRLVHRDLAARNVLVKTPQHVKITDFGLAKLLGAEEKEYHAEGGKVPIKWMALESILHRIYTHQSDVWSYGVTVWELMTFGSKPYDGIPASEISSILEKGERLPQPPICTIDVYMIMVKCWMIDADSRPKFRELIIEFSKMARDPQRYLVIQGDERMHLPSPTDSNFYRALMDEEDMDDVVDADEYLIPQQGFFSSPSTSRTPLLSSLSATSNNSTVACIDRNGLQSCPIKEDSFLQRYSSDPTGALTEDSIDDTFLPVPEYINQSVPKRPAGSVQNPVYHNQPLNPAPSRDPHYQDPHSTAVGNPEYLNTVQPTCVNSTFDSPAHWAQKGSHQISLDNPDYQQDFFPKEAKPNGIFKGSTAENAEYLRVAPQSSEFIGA
Sequence of Fibroblast growth factor 10 (Homo sapiens) (O15520 whole entry, looked up): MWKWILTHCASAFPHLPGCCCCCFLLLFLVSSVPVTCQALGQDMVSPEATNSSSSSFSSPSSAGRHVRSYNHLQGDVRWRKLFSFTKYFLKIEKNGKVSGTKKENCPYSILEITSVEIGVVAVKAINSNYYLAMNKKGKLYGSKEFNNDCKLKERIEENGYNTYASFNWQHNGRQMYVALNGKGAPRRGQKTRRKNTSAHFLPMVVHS
Sequence of Torsin-1A-interacting protein 2 (Homo sapiens) (Q8NFQ8 whole entry, looked up): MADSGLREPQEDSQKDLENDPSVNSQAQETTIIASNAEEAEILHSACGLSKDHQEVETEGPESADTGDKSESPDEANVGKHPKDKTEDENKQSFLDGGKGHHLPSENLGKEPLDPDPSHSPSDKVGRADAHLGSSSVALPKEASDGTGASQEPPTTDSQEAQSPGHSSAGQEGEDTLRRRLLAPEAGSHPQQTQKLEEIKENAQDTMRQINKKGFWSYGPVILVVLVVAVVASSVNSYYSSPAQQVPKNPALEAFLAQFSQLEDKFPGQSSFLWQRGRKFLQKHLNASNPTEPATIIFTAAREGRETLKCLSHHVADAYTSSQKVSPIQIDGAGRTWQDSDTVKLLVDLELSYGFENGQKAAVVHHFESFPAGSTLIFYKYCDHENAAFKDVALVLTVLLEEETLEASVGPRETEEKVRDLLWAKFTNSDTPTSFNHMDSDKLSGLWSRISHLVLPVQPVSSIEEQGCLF
Sequence of Dickkopf-related protein 1 (Homo sapiens) (O94907 whole entry, looked up): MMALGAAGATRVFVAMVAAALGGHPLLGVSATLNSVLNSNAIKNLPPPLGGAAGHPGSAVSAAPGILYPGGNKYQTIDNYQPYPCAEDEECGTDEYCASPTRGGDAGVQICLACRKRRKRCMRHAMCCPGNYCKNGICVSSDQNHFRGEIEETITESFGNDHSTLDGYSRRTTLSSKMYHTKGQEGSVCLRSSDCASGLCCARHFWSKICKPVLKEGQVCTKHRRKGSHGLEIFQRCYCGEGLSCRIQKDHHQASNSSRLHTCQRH
Sequence of Follistatin-related protein 3 (Homo sapiens) (O95633 whole entry, looked up): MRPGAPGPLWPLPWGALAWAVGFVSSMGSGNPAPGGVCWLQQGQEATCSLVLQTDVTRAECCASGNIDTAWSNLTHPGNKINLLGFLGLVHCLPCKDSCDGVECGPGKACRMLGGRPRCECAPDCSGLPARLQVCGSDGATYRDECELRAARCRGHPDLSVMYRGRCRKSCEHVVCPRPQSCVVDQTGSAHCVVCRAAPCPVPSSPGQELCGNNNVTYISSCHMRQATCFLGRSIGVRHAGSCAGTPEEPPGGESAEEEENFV

SMILES	composite z-score [1]	z-score [2]	z-score [3]	z-score [4]	composite z-score [5]	z-score [6]	composite z-score [7]	composite z-score [8]	composite z-score [9]	composite z-score [10]	composite z-score [11]	composite z-score [12]	composite z-score [13]	z-score [14]	composite z-score [15]	composite z-score [16]	composite z-score [17]	composite z-score [18]	composite z-score [19]	composite z-score [20]
CCOC(=O)[C@H](Cc1ccccc1)NC(=O)CCC1CC(OC(=O)NCCc2ccc(F)cc2)CC2(CCCC(COC(=O)NCCc3ccc(Cl)cc3)O2)O1 (stereo not given in full)	1.13	0.154 (inactive)	1.04 (inactive)	0.851 (inactive)	1.83	0.822 (inactive)	-0.174	0.658	0.924	-0.0687	0.54	-0.0724	-0.379	-0.0219 (inactive)	0.319	0.691	0.401	0.422	0.555	0.018
COc1ccc(O[C@H]2C=C[C@@H](c3ccccc3)O[C@@H]2CON=C2[C@H]3CCn4c(=O)n(-c5ccccc5)c(=O)n4[C@H]3[C@H](O)[C@@H]3O[C@H]23)cc1	1.3	-0.417 (inactive)	0.444 (inactive)	0.661 (inactive)	0.86	-0.745 (inactive)	-0.206	0.437	0.863	0.0009	0.393	0.214	-0.224	1.09 (inactive)	0.464	0.417	0.318	0.584	0.288	0.338
O=c1n(-c2ccccc2)c(=O)n2n1CC[C@@H]1C(=NOCc3ccccc3)[C@H]3O[C@H]3[C@@H](O)[C@@H]12	-0.955	-0.434 (inactive)	-0.326 (inactive)	-0.871 (inactive)	-0.0733	-0.619 (inactive)	-0.274	-0.131	0.116	-0.0531	-0.494	-0.31	-0.393	0.491 (inactive)	0.334	-0.864	-0.0683	-0.136	0.0228	0.168
O=C1C[C@@H](O)[C@@H](O)[C@@H]2[C@@H]3C(=O)N(C[C@@H]4CCCO4)C(=O)[C@@H]3CC[C@@H]12	0.282	-0.217 (inactive)	-0.519 (inactive)	-0.404 (inactive)	1.17	0.48 (inactive)	-0.0708	0.658	0.472	0.091	0.495	-0.185	-0.7	-0.0639 (inactive)	0.612	0.718	0.573	0.761	0.823	-0.0076
CC(C)CON=C1C[C@@H](O)[C@@H](O)[C@@H]2[C@@H]3C(=O)N(C(C)(C)C)C(=O)[C@@H]3CC[C@H]12	0.829	-0.318 (inactive)	0.674 (inactive)	0.0851 (inactive)	1.96	0.573 (inactive)	0.0577	-0.316	-0.562	-0.0966	0.801	0.454	0.562	0.886 (inactive)	-0.294	-0.516	-0.205	-0.743	-0.82	-0.576
C[C@@H](c1ccccc1)N1C(=O)[C@H]2[C@H]3[C@H](O)[C@H](O)CC(=NO[C@@H]4O[C@H](CO)[C@@H](O)[C@H](O)[C@H]4O)[C@@H]3CC[C@H]2C1=O	0.0967	0.114 (inactive)	0.149 (inactive)	-0.967 (inactive)	0.652	0.345 (inactive)	-0.126	0.111	0.372	0.0271	0.256	-0.193	-0.62	0.119 (inactive)	0.305	0.495	0.586	0.579	0.393	0.0868
CC(C)(C)N1C(=O)[C@H]2[C@H]3[C@H](O)[C@H](O)CC(=O)[C@H]3CC[C@H]2C1=O	0.729	0.445 (inactive)	-0.109 (inactive)	0.85 (inactive)	0.46	-0.29 (inactive)	-0.211	0.344	0.611	-0.0333	0.0159	-0.282	-0.674	-0.432 (inactive)	0.287	0.694	0.456	0.426	0.624	-0.167
COC(=O)[C@H](C)NC(=O)CCC1CC(OC(=O)NCc2ccc3c(c2)OCO3)CC2(CCCC(COC(=O)NCc3cccc(C(F)(F)F)c3)O2)O1 (stereo not given in full)	1.42	-1.04 (inactive)	0.0536 (inactive)	0.253 (inactive)	1.65	-0.15 (inactive)	-0.0096	0.186	0.524	-0.0644	1.02	0.114	-0.289	0.562 (inactive)	0.818	0.622	0.223	1.14	0.235	-0.0499
C#CCCCON=C1C[C@@H](O)[C@@H](O)[C@@H]2[C@@H]3C(=O)N(C(C)(C)C)C(=O)[C@@H]3CC[C@@H]12	-0.227	0.266 (inactive)	0.0546 (inactive)	0.934 (inactive)	0.148	-0.131 (inactive)	0.502	-1.11	-1.07	-0.106	0.856	1.19	1.28	0.624 (inactive)	-0.624	-0.545	-0.306	-0.576	-1.1	0.477
CO[C@H]1COC(=O)CC=C[C@H](C)[C@@H](OC)COC(=O)[C@@H](C)NC(=O)CC=C[C@@H]1C	1.53	-1.02 (inactive)	0.0386 (inactive)	-1.67 (inactive)	-1.92	-0.804 (inactive)	-0.148	1.54	0.0946	-0.0727	1.23	-0.377	-1.17	-0.653 (inactive)	0.447	0.597	1.27	1.44	1.49	1.52
